The values that follow come from ChEMBL document CHEMBL3988442, “University of Dundee, Small-Polar-MMV Screening Library” (2021).

Holding throughout (parameters): scale not given: direction of the effect not stated beside the values
The target in assay [1] is Protein translocase subunit SecA (Escherichia coli (strain K12)) (UniProt P10408). Briefly: Assay to Identify E. coli SecA ATPase Inhibitors. Type of assay: functional. The following applies: 30 µM.
The target of assay [2] is T1, Ubiquitin-activating enzyme e1, putative (Leishmania donovani (strain BPK282A1)) (UniProt E9BSI1).
T1 sequence (whole entry): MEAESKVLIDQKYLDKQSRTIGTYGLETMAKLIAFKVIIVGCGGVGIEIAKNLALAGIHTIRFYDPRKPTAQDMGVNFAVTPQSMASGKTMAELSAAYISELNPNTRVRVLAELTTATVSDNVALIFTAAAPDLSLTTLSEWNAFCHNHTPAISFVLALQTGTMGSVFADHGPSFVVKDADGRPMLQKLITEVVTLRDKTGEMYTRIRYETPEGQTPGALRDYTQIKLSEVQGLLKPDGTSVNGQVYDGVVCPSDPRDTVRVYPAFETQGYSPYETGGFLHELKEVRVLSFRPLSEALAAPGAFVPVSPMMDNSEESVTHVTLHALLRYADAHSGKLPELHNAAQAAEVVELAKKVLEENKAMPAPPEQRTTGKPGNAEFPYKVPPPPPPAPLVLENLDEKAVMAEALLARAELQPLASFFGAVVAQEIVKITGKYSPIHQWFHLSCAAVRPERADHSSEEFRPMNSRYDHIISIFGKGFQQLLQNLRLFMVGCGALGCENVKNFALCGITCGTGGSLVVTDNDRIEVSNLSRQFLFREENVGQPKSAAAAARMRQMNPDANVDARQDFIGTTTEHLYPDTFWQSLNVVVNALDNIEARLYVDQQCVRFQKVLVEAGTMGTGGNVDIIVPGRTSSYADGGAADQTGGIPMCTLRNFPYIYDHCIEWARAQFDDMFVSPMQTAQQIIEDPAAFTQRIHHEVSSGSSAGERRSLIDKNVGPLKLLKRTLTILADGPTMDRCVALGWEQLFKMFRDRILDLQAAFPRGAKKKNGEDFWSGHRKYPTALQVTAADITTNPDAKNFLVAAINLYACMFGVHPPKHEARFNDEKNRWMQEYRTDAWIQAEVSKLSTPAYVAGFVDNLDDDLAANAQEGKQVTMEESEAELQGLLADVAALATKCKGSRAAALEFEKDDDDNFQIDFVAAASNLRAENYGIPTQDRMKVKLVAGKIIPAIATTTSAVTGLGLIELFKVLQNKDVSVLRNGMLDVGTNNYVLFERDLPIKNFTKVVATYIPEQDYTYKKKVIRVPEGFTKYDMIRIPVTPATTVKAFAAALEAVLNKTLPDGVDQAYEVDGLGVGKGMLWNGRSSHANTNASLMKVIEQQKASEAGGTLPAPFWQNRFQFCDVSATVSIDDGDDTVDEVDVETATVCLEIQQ
Briefly: Leishmania donovani Ubiquitin Activating Enzyme (LdE1). The format is functional. The following applies: 30 µM.

For assay [3], the target named is AMP-activated protein kinase, AMPK (Homo sapiens) (UniProt P54646+O43741+P54619+Q9UGJ0+Q9Y478+Q13131+Q9UGI9). Briefly: AMP-dependent Kinase enzyme assay. An in vitro enzyme assay that detects ADP turnover that is directly proportional to AMPK activity. This uses naive AMPK that is activated during the assay with MK-8722. The format is functional. The following applies: 30 µM.

The target in assay [4] is Sialic acid-binding Ig-like lectin 9 (Homo sapiens) (UniProt Q9Y336). Put plainly: Hs-Siglec9 ALPHAscreen SOP 20170721. To be noted: 10 µM. (In general: Bead proximity is the source of the signal in Alpha formats.)
Sequence of Sialic acid-binding Ig-like lectin 9 (Homo sapiens) (Q9Y336 whole entry): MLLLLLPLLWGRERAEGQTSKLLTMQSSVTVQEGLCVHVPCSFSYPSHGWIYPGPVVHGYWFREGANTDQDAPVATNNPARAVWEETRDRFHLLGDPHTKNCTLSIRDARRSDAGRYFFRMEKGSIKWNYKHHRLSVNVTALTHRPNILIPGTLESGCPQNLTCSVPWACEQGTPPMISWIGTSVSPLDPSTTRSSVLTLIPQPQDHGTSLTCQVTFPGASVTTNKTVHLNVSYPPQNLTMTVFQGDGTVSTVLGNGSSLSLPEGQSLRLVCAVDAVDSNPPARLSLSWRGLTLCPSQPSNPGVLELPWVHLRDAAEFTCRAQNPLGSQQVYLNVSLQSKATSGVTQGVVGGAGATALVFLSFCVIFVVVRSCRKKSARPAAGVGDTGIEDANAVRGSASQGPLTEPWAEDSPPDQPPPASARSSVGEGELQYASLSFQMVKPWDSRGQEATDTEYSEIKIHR
In another assay the test system is Trypanosoma cruzi. Briefly: Trypanosoma cruzi phosphomannomutase and mannose-1-phosphate guanylyltransferase assay. Type of assay: functional. The following applies: 10 µM.
Assay [5] deals with T2, Arginase-2, mitochondrial (Homo sapiens) (UniProt P78540).
T2 sequence (whole entry): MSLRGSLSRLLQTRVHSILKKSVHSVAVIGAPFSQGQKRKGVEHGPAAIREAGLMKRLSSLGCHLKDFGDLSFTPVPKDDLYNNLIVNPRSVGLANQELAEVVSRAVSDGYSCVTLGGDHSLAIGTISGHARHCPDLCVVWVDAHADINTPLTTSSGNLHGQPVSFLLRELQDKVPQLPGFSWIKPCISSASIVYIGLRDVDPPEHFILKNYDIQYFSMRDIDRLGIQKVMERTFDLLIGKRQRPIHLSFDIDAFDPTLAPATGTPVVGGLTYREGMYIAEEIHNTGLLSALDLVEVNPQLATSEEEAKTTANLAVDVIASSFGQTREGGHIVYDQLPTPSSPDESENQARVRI
Briefly: in vitro enzyme assay to detect the production of urea directly proportional to the activity of Arginase II. Further: in the data most compounds retested in dose-response had high values. The format is functional. The following applies: 33.3 µM.

The target in assay [6] is T3, Proteasome subunit beta (Trypanosoma cruzi) (UniProt O96673).
T3 sequence (whole entry): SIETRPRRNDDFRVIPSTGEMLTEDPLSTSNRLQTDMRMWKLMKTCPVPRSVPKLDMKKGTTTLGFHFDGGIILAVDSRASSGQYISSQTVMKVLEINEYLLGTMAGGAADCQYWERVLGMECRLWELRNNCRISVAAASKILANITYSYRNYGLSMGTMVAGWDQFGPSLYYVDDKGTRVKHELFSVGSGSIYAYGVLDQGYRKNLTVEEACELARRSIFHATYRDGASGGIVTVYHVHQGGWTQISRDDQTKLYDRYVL
Put plainly: Trypanosoma cruzi proteasome chymotrypsin-like activity (TcProtChymo) assay. Further: in the data most compounds retested in dose-response had high values. The format is functional. To be noted: 9.37 µM.

The species entered for a further assay is Homo sapiens. Put plainly: To identify inhibition of the IFN signalling (Jak-Stat) pathway via expression of an eGFP reporter gene under the control of an IFN-stimulated response element (ISRE) containing MxA promoter. Type of assay: functional. To be noted: 30 µM. On the technique in general: In a reporter assay the amount or activity of a reporter protein is the signal.

For assay [7], the target named is T4, Tyrosyl-tRNA synthetase, putative (Trypanosoma cruzi (strain CL Brener)) (UniProt Q4DSP6).
T4 sequence (whole entry): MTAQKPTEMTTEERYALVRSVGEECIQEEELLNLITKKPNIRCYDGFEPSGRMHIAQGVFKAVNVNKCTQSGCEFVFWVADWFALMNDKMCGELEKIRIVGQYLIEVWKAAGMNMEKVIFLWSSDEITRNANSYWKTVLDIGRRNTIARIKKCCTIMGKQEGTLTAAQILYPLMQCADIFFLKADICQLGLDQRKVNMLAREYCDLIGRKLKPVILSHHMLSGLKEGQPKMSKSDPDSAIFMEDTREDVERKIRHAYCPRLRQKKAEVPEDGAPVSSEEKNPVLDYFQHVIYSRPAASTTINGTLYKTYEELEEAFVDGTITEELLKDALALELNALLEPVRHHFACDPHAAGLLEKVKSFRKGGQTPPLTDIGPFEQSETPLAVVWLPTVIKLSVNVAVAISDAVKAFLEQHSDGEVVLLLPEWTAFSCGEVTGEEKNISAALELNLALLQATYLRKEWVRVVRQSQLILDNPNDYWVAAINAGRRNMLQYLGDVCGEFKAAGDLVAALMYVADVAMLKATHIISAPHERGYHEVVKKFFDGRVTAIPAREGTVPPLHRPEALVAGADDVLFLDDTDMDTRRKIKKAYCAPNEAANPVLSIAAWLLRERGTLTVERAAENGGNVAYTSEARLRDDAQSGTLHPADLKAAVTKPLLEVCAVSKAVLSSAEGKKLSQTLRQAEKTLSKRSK
Put plainly: Trypanosoma cruzi tyrosyl tRNA synthetase (TcYRS) _High Tyrosine SOP. Further: in the data most compounds retested in dose-response had high values. The following applies: 30 µM. The format is functional.

In assay [8] the target is T4, Tyrosyl-tRNA synthetase, putative (Trypanosoma cruzi (strain CL Brener)). Put plainly: Trypanosoma cruzi tyrosyl tRNA synthetase (TcYRS) SOP. Type of assay: functional. To be noted: 30 µM.
The target in assay [9] is Chromo domain-containing protein 1 (Saccharomyces cerevisiae (strain ATCC 204508 / S288c) (Baker's yeast)) (UniProt P32657). Briefly: ScCHD-1 Enzyme Inhibition Assay. Further: in the data most compounds retested in dose-response had high values. Type of assay: functional. To be noted: 30 µM.
Sequence of Chromo domain-containing protein 1 (Saccharomyces cerevisiae (strain ATCC 204508 / S288c) (Baker's yeast)) (P32657 whole entry, the tested form may be a part): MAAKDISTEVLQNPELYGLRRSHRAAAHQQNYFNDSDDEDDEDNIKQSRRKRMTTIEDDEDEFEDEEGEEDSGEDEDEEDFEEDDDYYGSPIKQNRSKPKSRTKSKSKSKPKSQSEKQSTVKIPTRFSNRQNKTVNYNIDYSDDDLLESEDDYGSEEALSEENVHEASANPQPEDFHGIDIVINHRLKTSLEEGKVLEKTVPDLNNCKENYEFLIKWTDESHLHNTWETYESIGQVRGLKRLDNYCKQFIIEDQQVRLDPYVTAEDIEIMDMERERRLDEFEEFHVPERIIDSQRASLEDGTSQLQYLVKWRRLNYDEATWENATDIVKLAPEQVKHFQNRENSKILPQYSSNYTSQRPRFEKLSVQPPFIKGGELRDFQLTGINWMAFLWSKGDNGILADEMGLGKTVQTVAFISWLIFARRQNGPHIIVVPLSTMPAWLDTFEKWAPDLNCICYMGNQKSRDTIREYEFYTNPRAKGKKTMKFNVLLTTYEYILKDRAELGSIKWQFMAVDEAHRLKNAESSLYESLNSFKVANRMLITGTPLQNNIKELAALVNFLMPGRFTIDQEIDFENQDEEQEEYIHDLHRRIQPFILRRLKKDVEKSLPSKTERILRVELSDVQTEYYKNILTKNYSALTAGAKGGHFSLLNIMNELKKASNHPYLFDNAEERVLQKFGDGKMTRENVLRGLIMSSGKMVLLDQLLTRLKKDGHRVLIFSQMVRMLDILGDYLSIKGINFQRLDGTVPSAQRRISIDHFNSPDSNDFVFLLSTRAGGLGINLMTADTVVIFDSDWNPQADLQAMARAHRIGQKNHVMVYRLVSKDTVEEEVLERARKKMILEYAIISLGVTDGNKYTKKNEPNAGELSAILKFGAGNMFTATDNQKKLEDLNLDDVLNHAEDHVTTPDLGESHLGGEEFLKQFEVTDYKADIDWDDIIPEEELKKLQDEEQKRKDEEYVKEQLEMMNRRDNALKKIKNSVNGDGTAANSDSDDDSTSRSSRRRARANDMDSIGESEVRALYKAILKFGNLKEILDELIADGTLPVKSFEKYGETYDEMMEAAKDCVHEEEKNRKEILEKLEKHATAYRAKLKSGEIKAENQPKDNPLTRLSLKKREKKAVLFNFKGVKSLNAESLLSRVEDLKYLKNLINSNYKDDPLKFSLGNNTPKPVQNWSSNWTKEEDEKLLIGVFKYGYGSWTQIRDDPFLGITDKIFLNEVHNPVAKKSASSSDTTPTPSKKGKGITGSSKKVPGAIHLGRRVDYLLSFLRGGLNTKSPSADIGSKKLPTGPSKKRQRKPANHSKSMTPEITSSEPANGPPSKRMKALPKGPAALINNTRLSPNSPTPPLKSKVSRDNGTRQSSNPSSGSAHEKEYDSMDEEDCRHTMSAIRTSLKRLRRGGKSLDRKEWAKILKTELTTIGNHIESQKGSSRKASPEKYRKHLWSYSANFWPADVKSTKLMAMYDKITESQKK

Structures are written as SMILES. For some of these results: Results with a measured potency or affinity are listed apart.

Sequence of Protein translocase subunit SecA (Escherichia coli (strain K12)) (P10408 whole entry): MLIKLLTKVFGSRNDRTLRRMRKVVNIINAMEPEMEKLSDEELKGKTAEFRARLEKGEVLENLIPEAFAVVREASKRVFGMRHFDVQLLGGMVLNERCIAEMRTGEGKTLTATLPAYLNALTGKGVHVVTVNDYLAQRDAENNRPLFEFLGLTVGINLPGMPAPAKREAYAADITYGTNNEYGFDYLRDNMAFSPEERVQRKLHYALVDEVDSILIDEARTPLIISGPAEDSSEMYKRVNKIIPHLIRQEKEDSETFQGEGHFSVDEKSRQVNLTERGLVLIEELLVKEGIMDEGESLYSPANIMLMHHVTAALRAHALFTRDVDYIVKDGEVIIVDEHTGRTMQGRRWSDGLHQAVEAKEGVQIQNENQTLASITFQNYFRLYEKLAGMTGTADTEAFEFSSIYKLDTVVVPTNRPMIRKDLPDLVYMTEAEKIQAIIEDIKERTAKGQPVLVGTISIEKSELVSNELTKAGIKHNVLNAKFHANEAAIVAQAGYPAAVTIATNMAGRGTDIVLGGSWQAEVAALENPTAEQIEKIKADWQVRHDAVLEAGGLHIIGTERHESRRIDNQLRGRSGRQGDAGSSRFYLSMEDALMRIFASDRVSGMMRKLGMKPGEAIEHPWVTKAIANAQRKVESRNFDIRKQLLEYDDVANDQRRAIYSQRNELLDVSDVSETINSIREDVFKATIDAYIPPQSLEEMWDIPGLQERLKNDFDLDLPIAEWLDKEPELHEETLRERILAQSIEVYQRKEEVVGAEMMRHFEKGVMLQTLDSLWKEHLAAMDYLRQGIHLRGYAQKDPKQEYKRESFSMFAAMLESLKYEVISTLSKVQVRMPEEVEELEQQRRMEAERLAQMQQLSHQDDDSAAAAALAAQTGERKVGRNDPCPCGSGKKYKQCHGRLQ

As for `CN(Cc1ccccc1)C1COC2(CCN(Cc3nccs3)CC2)C1` (stereo unspecified), the Percent Effect in [1] is -6.64%; in assay [2] it was 13.3%; in [3] it was -9.84%; in assay [4], 1.43%; with Trypanosoma cruzi it was 3.09%; in assay [5], -51.1%. Further, the Percent Effect in assay [6] is 4.79%; in the assay filed under Homo sapiens it was -4.42%; in assay [7], 4.17%; in assay [8] it was 7.5%; in [9] it was -9.89%.

Consider `Clc1ccccc1C1(c2ccnc(-c3ncccn3)n2)CCNCC1`, for which the Percent Effect in assay [1] is -3.79%; in [2], 7.79%; in [3], 1.81%; in [4], 8.56%; in the assay on Trypanosoma cruzi, -3.64%; in assay [5], -2.76%. Also, the Percent Effect is 7.49% in assay [6]; -17.8% in the assay listed under Homo sapiens; 6.45% in [7]; 18.5% in assay [8]; -0.785% in assay [9].

For the compound `COCC1CN(C(=O)CNC(C)=O)Cc2ncnn2C1` (stereo unspecified), the Percent Effect was -4.16% in assay [1]; 7.79% in assay [2]; 5.62% in assay [3]; 8.97% in assay [4]; 2.65% in the assay on Trypanosoma cruzi; 2.76% in assay [5]. The Percent Effect is 4.99% in assay [6]; -13.1% in the assay filed under Homo sapiens; 6.45% in assay [7]; 13.6% in [8]; 0.679% in [9].

Regarding `CN(C)Cc1nnc(C2CCN(c3nccc(N)n3)CC2)n1C1CC1`, the Percent Effect in assay [1] is -4.19%; in assay [2] it was 1.39%; in assay [3] it was -3.33%; in assay [4], -0.797%; in the assay with Trypanosoma cruzi, 1.26%; in [5], 0.442%. Also, the Percent Effect in assay [6] was 8.42%; in the assay listed under Homo sapiens, -31.4%; in assay [7] it was 5.26%; in assay [8], 5.13%; in assay [9] it was -3.78%.

For the compound `CCc1noc(CN(C)Cc2ccc(N3CCCCC3)cc2)n1`, the Percent Effect is -2.48% in [1]; 2.6% in assay [2]; 0.261% in assay [3]; 13% in assay [4]; 3.83% with Trypanosoma cruzi; 15.2% in assay [5]. In addition, the Percent Effect in assay [6] is 13.5%; in the assay filed under Homo sapiens, 5.54%; in assay [7], -6.45%; in assay [8], -8.64%; in assay [9], -6.82%.

Consider `CC(OCC(F)(F)F)C(=O)N1CCCCC1` (stereo unspecified), for which the Percent Effect in assay [1] was -5.31%; in [2], 0%; in assay [3], -0.316%; in assay [4] it was -2.51%; in the assay on Trypanosoma cruzi it was -0.783%; in assay [5], -2.27%. Besides, the Percent Effect was -1.77% in assay [6]; 19.4% in the assay filed under Homo sapiens; 1.07% in assay [7]; 2.5% in [8]; 0.868% in [9].

Regarding `CSCCCNC(=O)Nc1cccc(-c2nccn2C)c1`, the Percent Effect in assay [1] is -3.41%; in assay [2], 6.94%; in [3], -0.0628%; in assay [4], 2.76%; in the assay on Trypanosoma cruzi, -0.0972%; in assay [5] it was 1.32%. In addition, the Percent Effect in [6] is 16.8%; in the assay listed under Homo sapiens it was 10.7%; in [7], 1.05%; in assay [8], 2.56%; in assay [9], -2.41%.

With `Cc1ccc(C(=O)NCC2(O)CCOCC2)cc1Br`, the Percent Effect in [1] is -4.53%; in assay [2] it was 5.41%; in assay [3] it was 0.131%; in assay [4], 12.8%; in the assay on Trypanosoma cruzi, -0.772%; in assay [5], -2.38%. Moreover, the Percent Effect in [6] is 7.07%; in the assay filed under Homo sapiens, 19%; in [7] it was 4.76%; in [8] it was 7.32%; in assay [9], -2.67%.

Turning to `Cc1cc(NC(=O)Cn2cc(C#N)c(=O)c3cc(Br)ccc32)no1`, the Percent Effect in assay [1] is -5.99%; in assay [2], -45.3%; in assay [3], -1.25%; in [4], 3.63%; in the assay with Trypanosoma cruzi, -1.27%; in assay [5] it was -9.9%. Further, the Percent Effect was 13.8% in [6]; 19.5% in the assay filed under Homo sapiens; -14.8% in assay [7]; -60.5% in [8]; 80.7% in [9].

For `CC(C(=O)N1CCCN(Cc2ccc(C#N)cc2)CC1)n1ccnc1` (stereo unspecified), the Percent Effect in assay [1] is -3.9%; in assay [2], 15.8%; in assay [3], -24.4%; in assay [4], -5.95%; in the assay on Trypanosoma cruzi, -6.01%; in assay [5], 1.15%. Also, the Percent Effect in assay [6] was 17.2%; in the assay listed under Homo sapiens it was 29.1%; in assay [7], 4.41%; in assay [8], 12.2%; in [9], -7.57%.

As for `COc1ccc(CN2CCC3(CC2)CCN(c2ncccn2)CC3)cc1`, the Percent Effect in [1] was -2.42%; in [2], 2.7%; in [3] it was 0.552%; in assay [4], 4.9%; with Trypanosoma cruzi, 5.57%; in assay [5], 8.6%. Further, the Percent Effect in assay [6] was 1.29%; in the assay filed under Homo sapiens, -26.6%; in assay [7] it was 0%; in [8] it was 5.13%; in assay [9], 6.6%.
